Assay outcomes as filed in PubChem.
CtBP-E1A inh: blocks the CtBP interaction with E1A. AlphaScreen GST-E1A/His-CtBP binding, 1536-well; hits give low values. activity change, % (concentration not given with the values). 0.49% of 340,000 active
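GST-E1A and His-tagged CtBP (125 nM each as 5X stock) were preincubated with pin-transferred compound for 2 h at 37 °C in the dark, then glutathione donor and nickel acceptor beads were added for 1 h before AlphaScreen reading.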
KDM4E inh: JMJD2E (human) inhibition; JMJD2E catalytic domain, FDH-coupled NADH fluorescence (FDH is formaldehyde dehydrogenase); Potency, µM (doses to about 57.1 µM), without a hit: at the top dose activity change, negative = inhibition, usual class: inhibitors; 1.6% of 230,000 active; active = well fitted inhibition curve with a large enough effect, not every such curve was filed as active; inconclusive = small, poorly fitted or top-dose-only effect, or another doubt; inactive = no such curve, though single readings can be large or run the other way;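 note: potency is the fitted concentration of half-maximal effect; 0% = wells with enzyme and -100% = buffer wells without enzyme; nearly all actives have a fitted effect of over 50% in size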
Six1-Eya2 inh: blocks human Six1 binding to Eya2; AID 651725; 0.56% of 360,000 active; AlphaScreen GST-Six1/His-Eya2 binding, biochemical; hits give low values; activity change, % (concentration not given with the values); Q15475+O00167
Target sequence (O00167 whole entry, looked up): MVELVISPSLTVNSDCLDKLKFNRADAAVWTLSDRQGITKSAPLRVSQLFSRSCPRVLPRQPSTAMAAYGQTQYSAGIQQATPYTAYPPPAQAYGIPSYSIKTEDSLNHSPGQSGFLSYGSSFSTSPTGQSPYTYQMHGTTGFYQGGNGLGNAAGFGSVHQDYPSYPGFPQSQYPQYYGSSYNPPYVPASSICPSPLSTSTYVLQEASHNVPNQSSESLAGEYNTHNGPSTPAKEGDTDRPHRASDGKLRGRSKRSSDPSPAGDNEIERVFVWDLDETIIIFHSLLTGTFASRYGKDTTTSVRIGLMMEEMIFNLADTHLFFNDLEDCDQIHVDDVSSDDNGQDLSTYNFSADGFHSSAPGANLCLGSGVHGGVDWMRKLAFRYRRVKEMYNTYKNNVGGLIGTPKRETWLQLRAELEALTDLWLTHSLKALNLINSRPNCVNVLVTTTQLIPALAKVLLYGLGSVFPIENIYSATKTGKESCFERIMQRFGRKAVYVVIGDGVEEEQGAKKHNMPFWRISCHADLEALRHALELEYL
Target sequence (Q15475 whole entry, looked up): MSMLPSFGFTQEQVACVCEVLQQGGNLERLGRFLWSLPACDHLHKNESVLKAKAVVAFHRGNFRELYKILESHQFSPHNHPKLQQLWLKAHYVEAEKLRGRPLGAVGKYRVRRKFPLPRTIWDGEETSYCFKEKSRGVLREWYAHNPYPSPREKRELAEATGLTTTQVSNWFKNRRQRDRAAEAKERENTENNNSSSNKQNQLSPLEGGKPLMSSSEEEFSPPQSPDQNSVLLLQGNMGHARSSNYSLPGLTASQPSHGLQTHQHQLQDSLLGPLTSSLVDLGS
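Homogeneous AlphaScreen proximity assay pairing GST-Six1 with His-tagged Eya2 (added as 5X mix: 250 nM and 500 nM) in 50 mM Tris pH 8.0, 300 mM NaCl, 1 mM TCEP. Glutathione donor and nickel acceptor beads; 1 h, 37 °C, dark.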
KCNH2 3.1 inh: KCNH2 3.1 (human) potassium channel inhibition. U2OS KCNH2 3.1, thallium flux FluxOr; hits give low values. activity change, % (tested at about 1.8 µM). 0.95% of 340,000 active;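 active = maximum activity change below -70%; inconclusive = maximum activity change from -70% to -50%; inactive = maximum activity change above -50%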;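 note: thallium influx rate constant from kinetic fluorescence after stimulation buffer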
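Thallium flux via FluxOr fluorescence (Red40 quencher, 45 min loading) in U2OS cells virally expressing the KCNH2 3.1 isoform (1.77 x 10^8 /mL virus, overnight at 37 C). Rate constants from 2-min kinetic reads post-stimulation, normalised to positive and negative controls.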
hERG WT inh: inhibitors of human wildtype KCNH2 potassium channel | 0.37% of 340,000 active | U2OS, BacMam KCNH2, thallium flux FluxOr; hits give low values | activity change, % at 1.84 µM | Q12809;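 active = maximum activity change below -70%; inconclusive = maximum activity change between -70% and -50%; inactive = maximum activity change above -50%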
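U2OS cells transduced with wild-type KCNH2 virus are loaded with FluxOr dye for 45 min, and thallium flux is measured in kinetic reads before and after stimulation buffer. Rate constants are normalized to DMSO controls.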
An asterisk follows results filed as active; ? = inconclusive; / = no result shown; ! = repeats disagree. In the library only some 2% were active in any assay of this set; here they are far more common. Cut-off read from the data, not from the text of the source, unless noted: active = activity change below about -65%; inconclusive = mostly about -30% to -63%; inactive = weaker than that. Unless noted, % is set by controls: 0 for no effect and ±100 for the full control effect.

SMILES | CtBP-E1A inh | KDM4E inh | Six1-Eya2 inh | KCNH2 3.1 inh | hERG WT inh
COc1cc(/C=N\NC(=O)c2ccc(Cn3nc([N+](=O)[O-])c(Cl)c3C)o2)ccc1O | -84* | 0% | -83* | -34 | 2
Cc1c(Cl)c(C(=O)NNC(=S)Nc2ccccc2)nn1C | 0 | 10µM* | -5 | 3 | 2
NC(=O)NC(=O)CC1S/C(=N/N=C2\CSC(=O)N2)NC1=O (stereo not given) | -93* | 54% | -90* | 7 | 0
O=C(Nc1cccc(-c2nn[nH]n2)c1)c1ccc(Cl)s1 | ? | / | ? | -3 | -4
CCC12CN3CC(CC)(CN(C1)C3c1c(O)ccc3ccccc13)C2=O (stereo not given) | -2 | 13µM* | 7 | -1 | 31
Cc1cc(/C=N/n2c(COc3ccccc3)nc3ccccc3c2=O)c(O)c([N+](=O)[O-])c1 | -80* | ? | -88* | 10 | 1
COCCN(CC1CCCN(C2Cc3ccccc3C2)C1)C(=O)CCC(C)=O (stereo not given) | -11 | / | -10 | -16 | 36
CCc1nc2c(OCCOc3ccccc3)cccn2c1N(C)C(=O)C1CC1 | 1 | / | 5 | / | /
CC(C)CN1C(=O)NC(NC(=O)c2cccs2)(C(F)(F)F)C1=O (stereo not given) | 2 | 1% | 5 | -7 | -4
CCCCNC(=S)NCc1ccc2[nH]c(C)cc2c1 | -3 | -5% | -3 | 6 | -4
CC(C)CCc1noc(CN(CC2CCC2)CC2CCCO2)n1 (stereo not given) | 7 | -2% | 3 | -72* | -11
OCC1(CCc2ccccc2)CCN(Cc2ccc(OC(F)F)cc2)CC1 | 1 | -7% | 3 | / | -183*
Cc1ccc(-c2csc(N3CCC[C@@H]3C(=O)NCCn3c(-c4ccncc4)nc4ccccc43)n2)cc1 | -17 | / | -16 | -105* | 6
O=C(O)C1CCN(c2nc(-c3ccccc3)c3cc(Br)ccc3n2)CC1 | 7 | / | 6 | 7 | -13
COc1ccc(NC(=O)CN2C(=O)COc3ccc(S(=O)(=O)N4CCOCC4)cc32)cc1Cl | -92* | / | 6 | -18 | 6
CCOc1ccc(C2C3=C(CCCC3=O)Nc3nc(C(F)(F)F)nn32)cc1OC (stereo not given) | -4 | -10% | 8 | 1 | 1
c1cnc2c(c1)ccc1cccnc12 | -76* | 25µM* | -90* | -11 | 1
Cc1ccc(-c2ccc(/C=N\NC(=O)c3cc4c(ccc5ccccc54)o3)o2)cc1[N+](=O)[O-] | 3 | -28% | -2 | -19 | -2
Cc1ccc(C(=O)NCc2ccc3c(c2)OCO3)cc1S(=O)(=O)N1CCCCC1 | 5 | -7% | 0 | -14 | -91*
CC1=CN2C(=N)/C(=C/c3ccc([N+](=O)[O-])o3)C(=O)N=C2S1 | -25 | 28µM* | ? | 4 | 6
O=C(CC1SC(N2CCCCC2)=NC1=O)Nc1ccc(C(=O)NCc2ccccc2)cc1 (stereo not given) | 11 | / | 2 | / | -18
NC(=O)c1ccc(-n2nnnc2Oc2ccccc2)cc1 | 7 | 5% | 3 | 6 | -11
COC(=O)C1C(c2ccccc2)C(C(=O)O)C1c1ccccc1 (stereo not given) | 8 | 4% | -8 | 8 | 12
CCOC(=O)C1=C(C)NC2=C(C(=O)C(C(=O)OCC)C(c3cccc(OC)c3)C2)C1c1ccccn1 (stereo not given) | 15 | ? | 7 | -10 | -3
COCCOCC(=O)Nc1ccc(S(=O)(=O)Nc2cc(C)nc(C)n2)cc1 | / | / | 17 | 12 | -108*
SMILES | CtBP-E1A inh | KDM4E inh | Six1-Eya2 inh | KCNH2 3.1 inh | hERG WT inh
COc1cccc(C2C(C#N)=C(N)OC(C(C)(C)C)=C2C#N)c1 (stereo not given) | -1 | -22% | -17 | -189* | -4
CC(C)c1c(C(=O)N/N=C/c2ccc3c(c2)OCO3)nnn1-c1nonc1N | 1 | / | -1 | -1 | 4
O=C(NCCc1ccccc1)c1cccc2c1C(=O)N(C1CCCCC1)C2 | 4 | / | 0 | 10 | 1
CCOc1ccc(CN(C)CC(O)COC(c2ccc(OC)cc2)c2ccc(OC)cc2)cc1 (stereo not given) | -10 | / | -8 | -93* | -85*
CN(C(=O)COC(=O)c1ccc2c(c1)OCO2)C1CCCCC1 | 0 | / | 9 | -8 | -4
O=C(CNC(=O)c1ccc2c(c1)OCO2)N/N=C/c1cc(Br)ccc1O | -18 | / | -18 | 5 | 1
Cc1cccc(NC(=S)NNC(=O)c2nn(C)cc2Cl)c1 | -14 | 32µM* | -13 | 6 | -5
Nc1cc(=O)[nH]c(SCC(=O)N2CCN(S(=O)(=O)c3ccc4ccccc4c3)CC2)n1 | 0 | -4% | -2 | -8 | 2
S=c1nc(-c2ccccc2)[nH]c2ccccc12 | 1 | 11% | -7 | 31 | -11
CCn1c(C)nc2cc(C(=O)N/N=C/c3ccc(O)c(O)c3O)ccc21 | -93* | -3% | -90* | -12 | -4
Cc1cc(N/N=C/c2ccc(O)c(C)c2O)nc(-c2ccccc2O)n1 | -4 | 25µM* | -19 | 9 | 9
O=C1C(Cc2ccccc2)Nc2ncnc(N3CCN(c4ccccc4)CC3)c2N1Cc1ccc(Br)cc1 (stereo not given) | -27 | / | -28 | -10 | -6
CCC(c1n[nH]c(=S)n1-c1ccccc1)N(C)C (stereo not given) | 6 | -18% | 7 | 4 | 0
O=c1c2ccccc2[nH]c2ccc(F)cc12 | 8 | ? | 4 | 8 | -15
O=C(Nc1ccc(N2CCN(C(=O)c3ccccc3)CC2)cc1)c1ccc2c(c1)OCO2 | -2 | 12% | -13 | -8 | 7
C=C1c2cccc(O)c2C(O)=C2C(=O)[C@]3(O)C(O)=C(C(N)=O)C(=O)C(N(C)C)C3C(O)C12 (stereo not given in full) | / | 8.9µM* | / | / | /
CC(C)N(CCC(=O)c1ccc2ccccc2c1)Cc1ccccc1 | -13 | 35µM* | 8 | 5 | -4
Cc1nc2ccccc2c(=O)n1/N=C/c1ccc(N(C)C)cc1 | 0 | -7% | 3 | -7 | 4
CCc1ccc2c(O)c3c(cc2c1C(=O)OC)C(=O)c1c(O)ccc(O)c1C3=O | / | 2.8µM* | / | / | /
CCCCCCCNC(=O)C1(CC2CC(c3cccc(Br)c3)=NO2)CCN(C(=O)C2(C)CC2)CC1 (stereo not given) | / | / | -12 | -16 | 4
O=C(O)CC(CCc1ccccc1)OC1OC(CO)C(O)C(O)C1O (stereo not given) | -1 | 25µM* | -21 | -13 | 11
Cc1cccc2c1N(C)C(=O)C2=O | / | -3% | 0 | 1 | 3
CC(C(O)c1ccc(O)cc1)N1CCC(Cc2ccccc2)CC1 (stereo not given) | -3 | 0% | -2 | -88* | 53
N#CC(CCc1ccccc1[N+](=O)[O-])(CCc1ccccc1[N+](=O)[O-])C(N)=O | 4 | / | -5 | -121* | ?
